Some structures have more than one record in an assay (separate samples or runs), and their calls can disagree. Active and inactive are the calls of the source. How the source made its calls: active means hit-call score of the fitted dose curve at least 0.9, where 1 is the maximum; inactive means score below 0.9.

Read-out in one assay: Human Leukocyte Antigen - DR isotype (HLADR), HLA-DRA (gene 3122)
Briefly: BSK_CASM3C_HLADR: BioMAP Diversity Plus: CASM3C Assay for Human Leukocyte Antigen - DR isotype (HLADR) Biomarker Activity (AID 2283043).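 Further: cell-surface HLA-DR protein level quantified by ELISA.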 To be noted: primary human coronary artery smooth muscle cells; actives raise or lower the signal.
For `CC(C)(C)OOC(=O)c1ccccc1`, the outcome was inactive.

In general, AC50 refers to the concentration at which the activity in the assay is half-maximal. Take `ClC1=C(Cl)C2(Cl)C3C(Cl)C=CC3C1(Cl)C2(Cl)Cl` (stereo not given): the AC50 is 29.3 µM (active).

Turning to `CCC12COCN1COC2`, the result was inactive.

With `CCNS(=O)(=O)C(F)(F)C(F)(F)C(F)(F)C(F)(F)C(F)(F)C(F)(F)C(F)(F)C(F)(F)F`, the AC50 was 8.6 µM (active) and the result was inactive.

For the compound `CN(C)c1ccccc1`, the result was inactive.

Consider `ClCCOCCCl`, for which the outcome was inactive.

With `CCOc1cccc(C2(N3CCN(c4ccccc4)CC3)CCC(C)CC2)c1` (stereo not given), the outcome was inactive.

For the compound `CC(C)(C)C(O)(CCc1ccc(Cl)cc1)Cn1cncn1` (stereo not given), the result was inactive.

As to `OCCCl`, the outcome was inactive.

For the compound `CC(C)N(Cc1ccccc1)C(=O)C(C)(C)C`, the result was inactive.

On to `C[N+](C)(C)CC1CO1` (stereo not given), for which the outcome was inactive.

Turning to `O=[N+]([O-])c1ccc(Oc2ccc(Cl)cc2Cl)cc1`, the outcome was inactive.

In the case of `C1=Cc2cccc3cccc1c23`, the result was inactive.

Regarding `Nc1ccc(Cc2ccc(N)cc2)cc1`, the result was inactive.

Regarding `c1ccc(C2CO2)cc1` (stereo not given), the result was inactive.

`Cc1ccc([N+](=O)[O-])cc1`: the outcome was inactive.

With `CNC(=O)Oc1cccc2c1OC(C)(C)C2`, the result was inactive.

As for `Cc1cccc(N)c1N`, the result was inactive.

Take `CN(C)C(=O)Nc1ccc(Cl)cc1`: the result was inactive.

Take `[O-][Cl+]O`: the outcome was inactive.

Regarding `O=C(N[C@H](c1ccccc1)[C@@H]1CN2CCC1CC2)c1c(Cl)ccc(C(F)(F)F)c1Cl`, the result was inactive.

Consider `Clc1ccccc1Cl`, for which the outcome was inactive.

For the compound `OCCCBr`, the outcome was inactive.

On to `CN(C)c1ccc(C(=O)c2ccc(N(C)C)cc2)cc1`, for which the result was inactive.

As to `CCCCC(CC)COC(=O)c1ccc(C(=O)OCC(CC)CCCC)c(C(=O)OCC(CC)CCCC)c1` (stereo not given), the outcome was inactive.

Regarding `COC(=O)Nc1nc2ccccc2[nH]1`, the AC50 was 5.43 µM (active).

`Cc1cc(N=Nc2ccccc2C)ccc1N`: the result was inactive.

Read-out in a further assay: Macrophage colony-stimulating factor (MCSF), CSF1 (gene 1435)
Briefly: BSK_CASM3C_MCSF: BioMAP Diversity Plus: CASM3C Assay for Macrophage colony-stimulating factor (MCSF) Biomarker Activity (AID 2283044).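 Further: M-CSF protein amount quantified by ELISA after 24 h exposure.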 To be noted: primary human coronary artery smooth muscle cells; actives raise or lower the signal.
For the compound `CC(C)(C)OOC(=O)c1ccccc1`, the outcome was inactive.

As to `ClC1=C(Cl)C2(Cl)C3C(Cl)C=CC3C1(Cl)C2(Cl)Cl` (stereo not given), the AC50 is 30 µM (active).

`CCC12COCN1COC2`: the result was inactive.

`CCNS(=O)(=O)C(F)(F)C(F)(F)C(F)(F)C(F)(F)C(F)(F)C(F)(F)C(F)(F)C(F)(F)F`: the result was inactive.

As for `CN(C)c1ccccc1`, the outcome was inactive.

Regarding `ClCCOCCCl`, the result was inactive.

On to `CCOc1cccc(C2(N3CCN(c4ccccc4)CC3)CCC(C)CC2)c1` (stereo not given), for which the outcome was inactive.

On to `CC(C)(C)C(O)(CCc1ccc(Cl)cc1)Cn1cncn1` (stereo not given), for which the result was inactive.

With `OCCCl`, the result was inactive.

For the compound `CC(C)N(Cc1ccccc1)C(=O)C(C)(C)C`, the result was inactive.

In the case of `C[N+](C)(C)CC1CO1` (stereo not given), the result was inactive.

Consider `O=[N+]([O-])c1ccc(Oc2ccc(Cl)cc2Cl)cc1`, for which the result was inactive.

In the case of `C1=Cc2cccc3cccc1c23`, the outcome was inactive.

Regarding `Nc1ccc(Cc2ccc(N)cc2)cc1`, the outcome was inactive.

Consider `c1ccc(C2CO2)cc1` (stereo not given), for which the outcome was inactive.

Consider `Cc1ccc([N+](=O)[O-])cc1`, for which the result was inactive.

For the compound `CNC(=O)Oc1cccc2c1OC(C)(C)C2`, the result was inactive.

Turning to `Cc1cccc(N)c1N`, the AC50 was 3.73 µM (active).

As for `CN(C)C(=O)Nc1ccc(Cl)cc1`, the outcome was inactive.

With `[O-][Cl+]O`, the result was inactive.

Take `O=C(N[C@H](c1ccccc1)[C@@H]1CN2CCC1CC2)c1c(Cl)ccc(C(F)(F)F)c1Cl`: the outcome was inactive.

On to `Clc1ccccc1Cl`, for which the outcome was inactive.

As for `OCCCBr`, the outcome was inactive.

In the case of `CN(C)c1ccc(C(=O)c2ccc(N(C)C)cc2)cc1`, the outcome was inactive.

`CCCCC(CC)COC(=O)c1ccc(C(=O)OCC(CC)CCCC)c(C(=O)OCC(CC)CCCC)c1` (stereo not given): the outcome was inactive.

Turning to `COC(=O)Nc1nc2ccccc2[nH]1`, the outcome was inactive.

Consider `Cc1cc(N=Nc2ccccc2C)ccc1N`, for which the outcome was inactive.
